# What was measured:
# Assay in all cases: DAPPL (digital affinity profiling via proximity ligation, sequencing); 10 mM Tris-HCl pH 7.5, 50 mM NaCl, 1 mM DTT, 4% glycerol, room temperature, 30 min; GST-TFs on glutathione beads, 16-mer random dsDNA library, 0.1% formaldehyde crosslink after washing; high values mean tight binding
# FEV = molecular target: T1, FEV (Homo sapiens, UniProt Q99581 1-238); conditions: protein: recombinant; tags: N-terminal GST; dsDNA, one strand shown
# T1 sequence: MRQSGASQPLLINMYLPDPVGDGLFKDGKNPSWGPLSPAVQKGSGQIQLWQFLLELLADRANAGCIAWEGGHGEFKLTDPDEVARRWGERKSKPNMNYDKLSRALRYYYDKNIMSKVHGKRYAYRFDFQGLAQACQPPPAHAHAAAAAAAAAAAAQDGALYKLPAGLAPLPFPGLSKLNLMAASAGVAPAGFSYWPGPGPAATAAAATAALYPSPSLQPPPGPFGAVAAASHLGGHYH
# In short: (§1)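 Binding signal is each hexamer's read frequency for a factor divided by its frequency in the tag-only sample. The factors were GST-fused human transcription factors from yeast, captured on glutathione beads, DNA-barcoded and pooled with that sample. Pools were incubated with 200 nmole of a random double-stranded 16-mer DNA library in Tris/NaCl/DTT/glycerol buffer at room temperature for 30 min, then washed, crosslinked with 0.1% formaldehyde, proximity-ligated with BsaI/T4 ligase (1 h, 37 °C), PCR-amplified and sequenced on an Illumina NextSeq500.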
# ETV5 = ETV5 (Homo sapiens, UniProt P41161 1-510); conditions: protein: recombinant; tags: N-terminal GST; dsDNA, one strand shown
# In short: as §1
# HSF1 = HSF1 (Homo sapiens, UniProt Q00613 1-529); conditions: protein: recombinant; tags: N-terminal GST; chain copies: 3; dsDNA, one strand shown
# In short: as §1
# SPIC = molecular target: T2, SPIC (Homo sapiens, UniProt Q8N5J4 1-248); conditions: protein: recombinant; tags: N-terminal GST; dsDNA, one strand shown
# T2 sequence: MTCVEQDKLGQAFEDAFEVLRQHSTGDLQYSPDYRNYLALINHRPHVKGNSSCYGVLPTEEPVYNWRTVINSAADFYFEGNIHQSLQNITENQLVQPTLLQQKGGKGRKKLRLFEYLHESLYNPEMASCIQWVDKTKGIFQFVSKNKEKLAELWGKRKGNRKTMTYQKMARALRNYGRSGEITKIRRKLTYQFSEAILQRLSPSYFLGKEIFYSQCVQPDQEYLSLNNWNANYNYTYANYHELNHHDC
# In short: as §1
# ELF4 = ELF4 (Homo sapiens, UniProt Q99607 1-663); conditions: protein: recombinant; tags: N-terminal GST; dsDNA, one strand shown
# In short: as §1
# ELK4 = molecular target: T3, ELK4 (Homo sapiens, UniProt P28324-2 1-405); conditions: protein: recombinant; tags: N-terminal GST; dsDNA, one strand shown
# T3 sequence: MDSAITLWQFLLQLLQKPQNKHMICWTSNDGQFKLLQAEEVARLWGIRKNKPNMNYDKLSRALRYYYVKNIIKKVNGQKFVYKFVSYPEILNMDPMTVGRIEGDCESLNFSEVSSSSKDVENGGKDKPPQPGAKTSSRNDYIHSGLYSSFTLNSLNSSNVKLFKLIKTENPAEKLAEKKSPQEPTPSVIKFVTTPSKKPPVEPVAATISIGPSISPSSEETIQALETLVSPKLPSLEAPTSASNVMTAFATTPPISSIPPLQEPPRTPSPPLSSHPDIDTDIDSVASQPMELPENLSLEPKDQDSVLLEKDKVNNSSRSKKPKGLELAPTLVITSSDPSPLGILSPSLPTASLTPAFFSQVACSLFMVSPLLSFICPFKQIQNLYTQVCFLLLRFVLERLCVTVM
# In short: as §1
# ETV2 = molecular target: T4, ETV2 (Homo sapiens, UniProt O00321 1-342); conditions: protein: recombinant; tags: N-terminal GST; dsDNA, one strand shown
# T4 sequence: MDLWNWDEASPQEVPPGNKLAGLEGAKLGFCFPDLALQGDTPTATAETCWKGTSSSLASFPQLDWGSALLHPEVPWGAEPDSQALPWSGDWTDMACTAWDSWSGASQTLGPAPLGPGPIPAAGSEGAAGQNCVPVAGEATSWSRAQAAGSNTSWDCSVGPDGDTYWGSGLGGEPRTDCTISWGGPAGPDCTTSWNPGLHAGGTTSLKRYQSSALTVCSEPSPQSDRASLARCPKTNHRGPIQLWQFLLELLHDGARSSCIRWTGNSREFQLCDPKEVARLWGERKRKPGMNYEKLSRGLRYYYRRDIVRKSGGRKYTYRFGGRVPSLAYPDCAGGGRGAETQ
# In short: as §1
# ELF3 = molecular target: T5, ELF3 (Homo sapiens, UniProt P78545 1-371); conditions: protein: recombinant; tags: N-terminal GST; dsDNA, one strand shown
# T5 sequence: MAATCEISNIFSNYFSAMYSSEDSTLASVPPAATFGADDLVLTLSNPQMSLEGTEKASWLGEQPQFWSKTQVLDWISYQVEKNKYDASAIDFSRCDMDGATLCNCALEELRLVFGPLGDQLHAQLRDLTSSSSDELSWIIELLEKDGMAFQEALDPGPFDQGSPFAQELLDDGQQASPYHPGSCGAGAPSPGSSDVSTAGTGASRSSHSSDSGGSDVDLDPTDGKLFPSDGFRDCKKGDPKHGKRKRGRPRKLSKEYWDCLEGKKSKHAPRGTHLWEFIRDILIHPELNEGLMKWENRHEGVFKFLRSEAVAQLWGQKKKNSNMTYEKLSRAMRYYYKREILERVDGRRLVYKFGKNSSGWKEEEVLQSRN
# In short: as §1
# CRX = CRX (Homo sapiens, UniProt O43186 1-299); conditions: protein: recombinant; tags: N-terminal GST; dsDNA, one strand shown
# In short: as §1
# ETV1 = ETV1 (Homo sapiens, UniProt P50549 1-477); conditions: protein: recombinant; tags: N-terminal GST; dsDNA, one strand shown
# In short: as §1
# ERF = molecular target: T6, ERF (Homo sapiens, UniProt P50548 1-548); conditions: protein: recombinant; tags: N-terminal GST; dsDNA, one strand shown
# T6 sequence: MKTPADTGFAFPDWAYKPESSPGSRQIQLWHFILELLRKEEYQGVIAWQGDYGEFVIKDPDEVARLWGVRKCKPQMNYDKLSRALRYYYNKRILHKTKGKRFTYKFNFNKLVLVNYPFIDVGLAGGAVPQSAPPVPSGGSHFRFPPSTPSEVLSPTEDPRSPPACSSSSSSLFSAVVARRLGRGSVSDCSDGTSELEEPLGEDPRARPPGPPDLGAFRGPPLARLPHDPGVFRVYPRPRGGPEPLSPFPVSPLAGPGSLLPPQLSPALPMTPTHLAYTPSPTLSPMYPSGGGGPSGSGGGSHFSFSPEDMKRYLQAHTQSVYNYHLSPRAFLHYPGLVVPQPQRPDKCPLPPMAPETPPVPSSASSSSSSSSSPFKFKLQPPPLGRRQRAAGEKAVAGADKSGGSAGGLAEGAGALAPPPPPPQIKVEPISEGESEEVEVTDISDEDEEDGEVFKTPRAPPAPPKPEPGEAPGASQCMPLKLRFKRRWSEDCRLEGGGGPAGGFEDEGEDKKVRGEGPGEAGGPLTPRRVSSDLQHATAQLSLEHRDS
# In short: as §1
# ETV3L = molecular target: T7, ETV3L (Homo sapiens, UniProt Q6ZN32 1-361); conditions: protein: recombinant; tags: N-terminal GST; dsDNA, one strand shown
# T7 sequence: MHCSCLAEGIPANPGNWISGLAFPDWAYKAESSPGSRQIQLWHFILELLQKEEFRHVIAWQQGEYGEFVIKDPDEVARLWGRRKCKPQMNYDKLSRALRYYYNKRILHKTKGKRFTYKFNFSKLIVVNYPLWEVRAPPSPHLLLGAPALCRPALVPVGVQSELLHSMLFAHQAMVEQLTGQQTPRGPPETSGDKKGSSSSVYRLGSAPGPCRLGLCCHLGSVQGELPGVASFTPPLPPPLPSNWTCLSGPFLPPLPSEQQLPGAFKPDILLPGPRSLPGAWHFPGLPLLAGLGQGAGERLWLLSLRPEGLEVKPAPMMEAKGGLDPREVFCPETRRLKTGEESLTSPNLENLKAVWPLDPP
# In short: as §1
# ETS2 = molecular target: T8, ETS2 (Homo sapiens, UniProt P15036 1-469); conditions: protein: recombinant; tags: N-terminal GST; dsDNA, one strand shown
# T8 sequence: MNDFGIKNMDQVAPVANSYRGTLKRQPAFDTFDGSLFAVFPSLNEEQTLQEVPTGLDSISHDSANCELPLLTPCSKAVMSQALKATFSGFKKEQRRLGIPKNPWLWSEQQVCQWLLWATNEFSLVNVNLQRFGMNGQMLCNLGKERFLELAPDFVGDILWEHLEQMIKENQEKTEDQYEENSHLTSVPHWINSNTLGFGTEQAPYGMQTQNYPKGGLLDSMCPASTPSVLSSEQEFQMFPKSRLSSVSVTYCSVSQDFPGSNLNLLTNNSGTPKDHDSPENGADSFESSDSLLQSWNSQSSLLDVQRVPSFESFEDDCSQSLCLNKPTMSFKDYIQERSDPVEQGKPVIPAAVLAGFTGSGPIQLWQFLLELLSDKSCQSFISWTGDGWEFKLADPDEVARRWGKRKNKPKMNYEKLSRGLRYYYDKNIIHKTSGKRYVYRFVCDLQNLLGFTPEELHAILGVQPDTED
# In short: as §1
# SPDEF = molecular target: T9, SPDEF (Homo sapiens, UniProt O95238 1-335); conditions: protein: recombinant; tags: N-terminal GST; dsDNA, one strand shown
# T9 sequence: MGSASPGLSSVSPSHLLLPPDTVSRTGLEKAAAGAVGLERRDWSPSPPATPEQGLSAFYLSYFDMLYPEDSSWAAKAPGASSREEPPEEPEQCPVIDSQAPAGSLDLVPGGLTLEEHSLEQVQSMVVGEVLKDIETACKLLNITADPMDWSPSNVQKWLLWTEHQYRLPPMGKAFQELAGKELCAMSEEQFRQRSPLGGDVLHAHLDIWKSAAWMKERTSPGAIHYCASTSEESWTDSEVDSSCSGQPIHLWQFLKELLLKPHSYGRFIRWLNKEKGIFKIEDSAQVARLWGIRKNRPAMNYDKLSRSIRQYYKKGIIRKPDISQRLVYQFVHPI
# In short: as §1
# ETV7 = molecular target: T10, ETV7 (Homo sapiens, UniProt Q9Y603 1-341); conditions: protein: recombinant; tags: N-terminal GST; dsDNA, one strand shown
# T10 sequence: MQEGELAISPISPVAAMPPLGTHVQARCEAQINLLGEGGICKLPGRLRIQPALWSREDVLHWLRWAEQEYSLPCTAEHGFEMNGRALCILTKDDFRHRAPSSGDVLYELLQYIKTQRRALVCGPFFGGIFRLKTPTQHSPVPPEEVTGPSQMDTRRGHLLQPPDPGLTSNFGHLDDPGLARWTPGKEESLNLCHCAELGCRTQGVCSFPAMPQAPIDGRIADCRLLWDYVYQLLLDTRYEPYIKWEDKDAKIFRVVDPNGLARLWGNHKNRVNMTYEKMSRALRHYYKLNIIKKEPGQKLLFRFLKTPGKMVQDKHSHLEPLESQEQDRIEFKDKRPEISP
# In short: as §1
# ELF5 = molecular target: T11, ELF5 (Homo sapiens, UniProt Q9UKW6-2 1-255); conditions: protein: recombinant; tags: N-terminal GST; dsDNA, one strand shown
# T11 sequence: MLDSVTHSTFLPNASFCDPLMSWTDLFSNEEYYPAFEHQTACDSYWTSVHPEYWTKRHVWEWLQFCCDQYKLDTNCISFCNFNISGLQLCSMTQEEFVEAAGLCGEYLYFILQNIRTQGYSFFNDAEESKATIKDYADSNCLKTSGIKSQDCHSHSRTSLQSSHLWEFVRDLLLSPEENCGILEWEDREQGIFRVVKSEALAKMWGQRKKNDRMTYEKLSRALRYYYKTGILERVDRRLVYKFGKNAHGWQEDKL
# In short: as §1
# ETV3 = molecular target: T12, ETV3 (Homo sapiens, UniProt P41162-2 1-143); conditions: protein: recombinant; tags: N-terminal GST; dsDNA, one strand shown
# T12 sequence: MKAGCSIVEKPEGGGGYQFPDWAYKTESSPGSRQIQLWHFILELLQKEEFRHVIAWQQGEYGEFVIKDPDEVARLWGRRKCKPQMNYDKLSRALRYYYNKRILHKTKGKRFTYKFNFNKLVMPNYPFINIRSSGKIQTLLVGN
# In short: as §1
# ETV6 = ETV6 (Homo sapiens, UniProt P41212 1-452); conditions: protein: recombinant; tags: N-terminal GST; dsDNA, one strand shown
# In short: as §1
# HSF1, sequence (Q00613 whole entry): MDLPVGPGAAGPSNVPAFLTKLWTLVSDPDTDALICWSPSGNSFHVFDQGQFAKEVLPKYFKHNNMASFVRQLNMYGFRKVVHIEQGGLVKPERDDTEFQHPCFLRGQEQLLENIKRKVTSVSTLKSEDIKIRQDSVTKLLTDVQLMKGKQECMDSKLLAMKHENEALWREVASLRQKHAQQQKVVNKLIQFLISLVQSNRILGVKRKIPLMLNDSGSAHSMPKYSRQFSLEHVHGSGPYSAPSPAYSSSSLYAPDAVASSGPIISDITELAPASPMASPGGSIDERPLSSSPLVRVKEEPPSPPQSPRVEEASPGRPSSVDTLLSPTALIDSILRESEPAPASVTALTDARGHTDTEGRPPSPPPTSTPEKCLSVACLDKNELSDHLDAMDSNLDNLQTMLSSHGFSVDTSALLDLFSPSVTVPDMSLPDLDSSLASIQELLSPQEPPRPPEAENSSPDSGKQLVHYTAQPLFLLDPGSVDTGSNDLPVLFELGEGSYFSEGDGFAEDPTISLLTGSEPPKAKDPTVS
# ETV6, sequence (P41212 whole entry): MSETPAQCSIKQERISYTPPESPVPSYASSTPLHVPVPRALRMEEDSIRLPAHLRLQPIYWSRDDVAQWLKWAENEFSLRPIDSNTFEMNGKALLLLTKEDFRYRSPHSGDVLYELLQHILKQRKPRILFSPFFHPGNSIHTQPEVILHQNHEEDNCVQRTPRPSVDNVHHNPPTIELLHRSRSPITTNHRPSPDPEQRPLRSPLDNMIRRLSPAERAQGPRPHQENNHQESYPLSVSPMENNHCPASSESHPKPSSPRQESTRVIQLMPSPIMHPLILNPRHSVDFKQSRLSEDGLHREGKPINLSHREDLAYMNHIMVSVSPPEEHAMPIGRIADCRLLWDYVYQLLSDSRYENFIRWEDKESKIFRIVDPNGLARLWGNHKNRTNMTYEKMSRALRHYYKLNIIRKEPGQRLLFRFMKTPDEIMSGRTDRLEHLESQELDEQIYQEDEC
# ETV1, sequence (P50549 whole entry): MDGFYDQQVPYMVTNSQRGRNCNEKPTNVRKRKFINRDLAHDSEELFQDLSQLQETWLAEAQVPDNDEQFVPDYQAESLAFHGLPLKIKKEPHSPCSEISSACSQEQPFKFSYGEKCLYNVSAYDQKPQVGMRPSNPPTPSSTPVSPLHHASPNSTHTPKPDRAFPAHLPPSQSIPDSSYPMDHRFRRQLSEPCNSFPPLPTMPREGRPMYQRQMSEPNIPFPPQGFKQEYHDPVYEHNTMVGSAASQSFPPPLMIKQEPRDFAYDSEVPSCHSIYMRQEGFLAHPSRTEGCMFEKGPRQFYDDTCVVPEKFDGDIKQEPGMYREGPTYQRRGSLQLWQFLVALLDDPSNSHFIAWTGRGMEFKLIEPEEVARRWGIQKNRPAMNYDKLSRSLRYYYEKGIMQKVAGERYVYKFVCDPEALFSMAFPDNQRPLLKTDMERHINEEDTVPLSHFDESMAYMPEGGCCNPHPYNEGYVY
# ELF4, sequence (Q99607 whole entry): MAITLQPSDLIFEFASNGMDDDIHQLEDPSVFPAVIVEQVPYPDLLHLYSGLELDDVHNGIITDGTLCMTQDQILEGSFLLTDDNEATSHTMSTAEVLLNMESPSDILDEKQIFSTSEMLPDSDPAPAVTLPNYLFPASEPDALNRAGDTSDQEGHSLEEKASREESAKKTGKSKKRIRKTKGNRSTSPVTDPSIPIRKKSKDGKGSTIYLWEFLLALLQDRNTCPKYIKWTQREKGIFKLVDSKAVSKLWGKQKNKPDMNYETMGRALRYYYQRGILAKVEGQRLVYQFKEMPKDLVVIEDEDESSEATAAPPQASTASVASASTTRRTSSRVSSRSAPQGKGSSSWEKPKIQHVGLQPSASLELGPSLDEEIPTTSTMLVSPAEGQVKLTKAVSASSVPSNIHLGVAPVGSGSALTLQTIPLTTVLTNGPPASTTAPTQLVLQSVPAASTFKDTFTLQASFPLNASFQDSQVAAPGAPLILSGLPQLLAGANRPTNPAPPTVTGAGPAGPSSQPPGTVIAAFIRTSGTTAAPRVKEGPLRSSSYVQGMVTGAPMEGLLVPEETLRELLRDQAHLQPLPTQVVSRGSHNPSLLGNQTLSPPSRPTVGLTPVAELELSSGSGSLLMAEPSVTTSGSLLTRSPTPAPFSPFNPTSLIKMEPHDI
# ETV5, sequence (P41161 whole entry): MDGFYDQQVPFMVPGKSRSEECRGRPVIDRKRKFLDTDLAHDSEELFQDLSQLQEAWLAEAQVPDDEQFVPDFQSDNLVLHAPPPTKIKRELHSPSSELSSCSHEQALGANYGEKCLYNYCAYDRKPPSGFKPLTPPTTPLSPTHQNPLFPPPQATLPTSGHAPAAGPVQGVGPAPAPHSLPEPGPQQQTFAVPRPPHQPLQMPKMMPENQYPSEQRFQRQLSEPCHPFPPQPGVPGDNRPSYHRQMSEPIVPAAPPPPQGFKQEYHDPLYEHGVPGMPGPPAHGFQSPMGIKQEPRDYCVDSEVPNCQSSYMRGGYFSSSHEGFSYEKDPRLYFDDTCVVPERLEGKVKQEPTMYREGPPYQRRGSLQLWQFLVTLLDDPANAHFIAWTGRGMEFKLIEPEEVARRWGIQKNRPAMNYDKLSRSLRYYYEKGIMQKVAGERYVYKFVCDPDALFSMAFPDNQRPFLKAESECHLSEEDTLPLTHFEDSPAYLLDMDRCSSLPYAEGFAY
# CRX, sequence (O43186 whole entry): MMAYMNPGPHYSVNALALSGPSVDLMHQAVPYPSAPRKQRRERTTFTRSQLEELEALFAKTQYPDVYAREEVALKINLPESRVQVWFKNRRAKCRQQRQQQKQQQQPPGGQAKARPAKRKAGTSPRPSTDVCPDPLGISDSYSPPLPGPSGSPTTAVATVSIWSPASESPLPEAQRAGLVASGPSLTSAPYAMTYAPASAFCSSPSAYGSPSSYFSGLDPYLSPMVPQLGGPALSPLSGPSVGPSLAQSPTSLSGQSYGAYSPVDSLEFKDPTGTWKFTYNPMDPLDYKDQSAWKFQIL
sequence,measurement,setting,value
CCTATT,binding signal,FEV,"1.39 fold enrichment (6-mer frequency, TF over GST control)"
same,binding signal,ETV5,"1.51 fold enrichment (6-mer frequency, TF over GST control)"
same,binding signal,HSF1,"1.43 fold enrichment (6-mer frequency, TF over GST control)"
same,binding signal,SPIC,"1.46 fold enrichment (6-mer frequency, TF over GST control)"
same,binding signal,ELF4,"1.44 fold enrichment (6-mer frequency, TF over GST control)"
same,binding signal,ELK4,"1.37 fold enrichment (6-mer frequency, TF over GST control)"
same,binding signal,ETV2,"1.46 fold enrichment (6-mer frequency, TF over GST control)"
same,binding signal,ELF3,"1.54 fold enrichment (6-mer frequency, TF over GST control)"
same,binding signal,CRX,"1.67 fold enrichment (6-mer frequency, TF over GST control)"
same,binding signal,ETV1,"1.55 fold enrichment (6-mer frequency, TF over GST control)"
same,binding signal,ERF,"1.6 fold enrichment (6-mer frequency, TF over GST control)"
same,binding signal,ETV3L,"1.64 fold enrichment (6-mer frequency, TF over GST control)"
same,binding signal,ETS2,"1.49 fold enrichment (6-mer frequency, TF over GST control)"
same,binding signal,SPDEF,"1.51 fold enrichment (6-mer frequency, TF over GST control)"
same,binding signal,ETV7,"1.52 fold enrichment (6-mer frequency, TF over GST control)"
same,binding signal,ELF5,"1.53 fold enrichment (6-mer frequency, TF over GST control)"
same,binding signal,ETV3,"1.52 fold enrichment (6-mer frequency, TF over GST control)"
same,binding signal,ETV6,"1.59 fold enrichment (6-mer frequency, TF over GST control)"

# Source: publication PMC7862700, “An all-to-all approach to the identification of sequence-specific readers for epigenetic DNA modifications on cytosine”
